Laboratory results taken from ChEMBL document CHEMBL3988442, “University of Dundee, Small-Polar-MMV Screening Library” (2021).

Target: AMP-activated protein kinase, AMPK (Homo sapiens) (UniProt P54646+O43741+P54619+Q9UGJ0+Q9Y478+Q13131+Q9UGI9)
Experiment: AMP-dependent Kinase enzyme assay. An in vitro enzyme assay that detects ADP turnover that is directly proportional to AMPK activity. This uses naive AMPK that is activated during the assay with MK-8722
Assay type: functional
Parameters: scale not given: direction of the effect not stated beside the values
Conditions: 30 µM

Row | Compound | Percent Effect [%]
1 | COc1ccc(C(C)NCCc2ccc(NC(C)=O)cc2)c(OC)c1 (stereo unspecified) | 8.45
2 | c1ccc(C2CN(C3CC3)CC3(CCN(Cc4ncc[nH]4)CC3)C2)cc1 (stereo unspecified) | 6.22
3 | CC(NC(=O)N1CCCN(CC(F)F)CC1)c1ccco1 (stereo unspecified) | -1.66
4 | CCCN(CCc1ccccn1)C(=O)Cn1cnnn1 | 4.35
5 | CN1CCCC1CCNC(=O)c1ccccc1-n1cnc(CN)c1 (stereo unspecified) | 7.02
6 | N#CCCN(C(=O)CCc1cscn1)c1ccc2c(c1)OCCO2 | -3.58
7 | COc1ccccc1NC(=O)c1cnc(C2CCN(C(C)=O)C2)nc1C (stereo unspecified) | 5.26
8 | OCc1cccc(OCc2ccon2)c1 | 4.35
9 | COc1cc(COCC2CCN(Cc3ccccn3)CC2)cc(OC)c1 | -0.77
10 | Cc1ccccc1S(=O)(=O)N[C@@H]1CC[C@@H](N2CCNC(=O)C2)[C@@H]1O | 5.3
11 | Cc1ccc(C2(O)CCN(C(=O)CCn3ccc(=O)[nH]c3=O)CC2)nc1 | 1.66
12 | CC(C)C(=O)NCC(=O)N1CCC2(CC1)c1ccccc1[C@@H](N)[C@@H]2O | 3.94
13 | O=C(N1CC(c2cccnc2)C1)C1(c2ccc(F)cc2)CCOCC1 | 0.43
14 | COc1cccc2c1OCC(Cc1cc(C(=O)N3CCCC3)ccn1)C2 (stereo unspecified) | 5.36
15 | CC(C)OCCN1CCC(Nc2ncccn2)CC1 | -1.19
16 | CS(=O)(=O)c1ccc(CNC(=O)NCc2cc[nH]n2)cc1 | -5.06
